Source: PubChem BioAssay
IL2 activator – qHTS of IL-2 Activators; IL-2 activation reporter assay, cell-based qHTS; stimulated with anti-CD3/CD4/CD28 beads; in transgenic mouse T cells; activation, % (series mostly up to about 46 µM); 0.065% of 360,000 active; AID 652025, 2013; in the data active means activation above about 50%; inconclusive means mostly about 30% to 49%; further: 0% is about no effect
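First, unstimulated transgenic mouse T cells were exposed to compound for 60 min. Next, anti-CD3/anti-CD4-coated beads with anti-CD28 were added. Finally, after 18 h at 37 degrees C, EGFP and DsRed were imaged.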
A549 tox – Nrf2 qHTS screen for inhibitors: counterscreen for cytotoxicity. 0.16% of 390,000 active. Potency, µM (doses to about 46 µM), without a hit: top-dose activity change, negative = cytotoxicity, most hits filed as inhibitors. AID 504648, 2011. A549 ARE-Fluc cells, CellTiter-Fluor viability, 18-24 h; further: potency means the concentration at half of the fitted maximal effect; on the % scale 0 is the no-effect control and ±100 the full control effect
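A549 ARE-Fluc cells in 5% FBS OPTI-MEM, 5000 cells/well, rested 2 h then exposed to compounds in concentration-response for 18-24 h at 37 °C. Viability by CellTiter-Fluor fluorescence (Ex 405/Em 525) after 30 min; luciferase luminescence (BugLite, 15 min, RT) read afterwards.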
ClpP mod – qHTS Assay for Activators of ClpP; purified B. subtilis ClpP, FRET peptide cleavage, 20 min; Potency, µM (highest dose often 57.5 µM), for the others: at the top dose activity change, negative = active; 1.9% of 340,000 active; active means well fitted falling curve with a large enough effect; inconclusive means small, poorly fitted or top-dose-only effect; inactive means no such curve, though single readings can be large or run the other way; further: potency means the concentration at half of the fitted maximal effect; the source files actives as falling curves though it sought activators and does not explain the sign; nearly all actives have a fitted effect of over 65% in size
Target sequence (P80244 whole entry, looked up): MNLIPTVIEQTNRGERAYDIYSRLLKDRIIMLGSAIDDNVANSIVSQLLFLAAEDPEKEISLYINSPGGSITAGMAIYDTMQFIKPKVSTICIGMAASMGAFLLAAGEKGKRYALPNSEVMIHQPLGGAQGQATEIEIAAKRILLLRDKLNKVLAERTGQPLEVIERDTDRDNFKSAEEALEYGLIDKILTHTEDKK
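Purified B. subtilis ClpP, 10 microg/mL final in Tris/HCl pH8 with KCl, BSA, glycerol and Tween-20, cleaved an Abz/nitrotyrosine-quenched decapeptide. Fluorescence (ex 320, em 430) was read at 0 and 20 min at room temperature. Delta was normalized to 5.8 microM ADEP and DMSO/no-enzyme controls.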
Nrf2 ARE act – qHTS of Nrf2 Activators | AREc32 ARE-luciferase reporter (MCF7-derived line), luminescence, 24 h | Potency, µM (doses to about 46.1 µM), for inactives: at the highest dose activation, hits mostly activators | 0.31% of 410,000 active | AID 624171, 2012; further: potency means the concentration at half of the fitted maximal effect; % of control where 0% means no effect; nearly all actives have a fitted effect of over 65% in size
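ARE-driven firefly luciferase activity in AREc32 cells measured after a 24 hr compound exposure at 37 deg C, using Steady-Glo reagent and a 30 min room-temperature hold.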
Nrf2 block – Nrf2 qHTS screen for inhibitors; A549 ARE-Fluc reporter, luciferase luminescence, 18-24 h; Potency, µM (top dose mostly 46 µM), without a hit: at the highest dose activity change, negative = inhibition, actives largely listed as inhibitors; 2.1% of 360,000 active; further: potency means the concentration at half of the fitted maximal effect; on the % scale 0 is the no-effect control and ±100 the full control effect; nearly all actives have a fitted effect of over 60% in size
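Concentration-response testing used A549 ARE_Fluc cells at 5000 cells/well. Following an 18-24 h compound incubation, viability was read by fluorescence (Ex 405/Em 525) and luciferase output by luminescence.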
miR-21 reporter – qHTS Assay for Modulators of miRNAs and/orActivators of miR-21 | HeLa miR-21 FLuc reporter, luciferase, 48 h | Potency, µM (doses to about 38.3 µM), without a hit: at the highest dose activity change, positive = activation, usual class: activators | 340,000 tested, under 10 active;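 further: % of control where 0% means no effect; miR-21 action dims this reporter so a rising signal means less miR-21 action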
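Using DMEM plus 10% FBS, HeLa miR-21-FLuc cells are incubated with test compounds (final up to about 40uM) for 48 hours; firefly luciferase signal is then imaged following reagent-mediated lysis.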
* = called active by the depositor; u = inconclusive; x = no result given; [ ] = another dose, or the depositor's remark. Shown are actives, neighbours in structure and some others; about 3.7% of the full set was active somewhere. Unless noted, the call rests on the fitted dose curve; in most records, active means well fitted curve in the direction sought with a large enough effect; inconclusive means small, poorly fitted or top-dose-only effect, or another doubt; inactive means no such curve, though single readings can be large; an effect the other way counts as inactive or inconclusive.

SMILES | IL2 activator | A549 tox | ClpP mod | Nrf2 ARE act | Nrf2 block | miR-21 reporter
Cc1noc(C)c1COc1cccc(C(=O)Nc2ccc(Br)cc2F)c1 | -6.5 | u | -4.1% | 0.2% | 23.1µM* | x
COc1ccc(NC(=O)c2ccc(Cl)c(S(=O)(=O)N3CCc4ccccc4C3)c2)cn1 | 1.2 | -11.3% | -18.4% | -0.7% | u | 21.8%
CCCc1c(CC)c(=N)c2ccccc2n1C | -2.7 | -2.7% | 28.2µM* | -0.7% | u | 14.8%
CC(=O)c1ccc(OCCCC(=O)Nc2ccc(C)c(S(=O)(=O)N3CCCCC3)c2)cc1 | -5.0 | -28.7% | x | 2.6% | 18.4µM* | x
COc1ccc(NC(=O)CCC(=O)Nc2ccc3nc(N4CCOCC4)cc(C)c3c2)c(OC)c1 | 2.0 | -8.7% | x | 0.0% | -1.8% | -11.8%
CCC(C)n1nccc1NC(=O)C(C)OC(=O)c1cc2ccccc2[nH]1 (centres undefined) | -0.1 | -5.6% | 28.2µM* | 0.3% | u | -3.8%
O=C(c1ccc(Sc2cccc(Cl)c2)c([N+](=O)[O-])c1)N1CCN(c2ccccn2)CC1 | 2.3 | -11.9% | x | 0.7% | 16.4µM* | 4.3%
CC(C)n1c(NCCc2ccccc2)nc2c1c(=O)n(C)c(=O)n2C | -1.0 | -4.6% | -12.2% | -0.2% | 13µM* | 13.9%
CN(c1ccc(C(=O)NCCSCc2ccc(Cl)cc2)cc1)S(=O)(=O)c1ccccc1 | 0.2 | 1.2% | 28.2µM* | 3.9% | u | 4.3%
CCOc1ccc2[nH]c(C)cc(=O)c2c1 | -1.7 | 2.5% | 4.1% | 0.2% | 17.6% | 2.5%
CCCOc1ccc(CN(C(=O)c2nc(SC(C)C)ncc2Cl)C2CCS(=O)(=O)C2)cc1 (centres undefined) | x | 1.6% | 2.3% | 3.7% | -17.2% | 13.3%
Cc1ccc(NC(=O)c2ccc(OCc3c(C)noc3C)cc2)c(C)c1 | 0.0 | -7.4% | 0.0% | 0.2% | 23.1µM* | x
CC(C)Cn1c2c(c(O)c(C(=O)Nc3nccs3)c1=O)CCCC2 | -2.2 | -11.3% | -13.6% | 0.0% | 20.6µM* | -1.4%
CCn1c(=O)cc(OCC(=O)N2CCN(c3cccc(Cl)c3)CC2)c2ccccc21 | x | 11.1% | -9.4% | 3.5% | 6.8% | 2.6%
O=c1[nH]c2cc3c(cc2cc1CN(Cc1ccc2c(c1)OCO2)Cc1nnnn1CC1CCCO1)OCO3 (centres undefined) | -1.9 | -11.8% | 15.8µM* | 5.4% | u | -2.4%
OCc1c[nH]c2ccccc12 | 0.0 | -9.3% | -7.7% | 4.5% | 15.6% | x
CC1C(=O)N2CCCc3cc(S(=O)(=O)Nc4ccccc4F)cc1c32 (centres undefined) | -2.2 | -11.4% | -1.0% | -0.3% | -3.3% | x
CCOc1ccccc1CNC(=O)c1ccc(Cn2c(SCc3ccccc3)nc3cccnc32)cc1 | x | -15.7% | 15.8µM* | 5.5% | 20.6µM* | -20.9%
O=C(NCc1ccccc1)c1cc2ccccc2oc1=O | 0.5 | -3.7% | -11.0% | 4.7% | -6.5% | -38.1%
COc1ccc(CCCc2nnc(SCC(=O)Nc3ccc(Cl)cc3)o2)cc1 | x | 0.0% | -6.2% | 5.0% | 20.6µM* | 0.2%
O=C(Nc1ccc(F)cc1)c1nc(S(=O)(=O)Cc2ccccc2)ncc1Cl | -3.9 | u | 1.3% | u | u | u
CC(=O)N1CCC2(CC1)OC(=O)C(C)=C2C(=O)NCc1ccc(Cl)cc1 | x | 13.7% | -2.3% | 0.0% | u | -2.8%
Cc1cc(C(=O)CSc2nc(N)cc(=O)[nH]2)c(C)n1CCc1ccc(F)cc1 | -0.4 | -11.5% | -1.4% | 9.1% | u | 15.8%
CCOc1ccc(NC(=O)CSc2nccn2-c2cccc(C)c2C)cc1 | x | 14.1% | 0.9% | -0.2% | x | u
Cc1ccc(-n2nc3c([n+]2[O-])CCc2c-3no[n+]2[O-])cc1 | -3.3 | u | 0.8% | 2.24µM* | -28.6% | -1.5%
SMILES | IL2 activator | A549 tox | ClpP mod | Nrf2 ARE act | Nrf2 block | miR-21 reporter
CCOC(=O)c1nn(-c2ccc(OCC)cc2)c2nc(CC(C)C)c(C#N)c(=O)n12 | -2.7 | 4.5% | 22.4µM* | -0.2% | -20.7% | -7.3%
Cc1cccc(Nc2nc(N)c([N+](=O)[O-])c(N3CCCC(C)C3)n2)c1 (centres undefined) | -0.7 | -18.2% | -2.8% | 4.0% | 16.4µM* | 19.8%
CCOC(=O)c1c(NC(=O)COc2ccc(C)cc2C(C)(C)C)sc2c1CCC(C)C2 (centres undefined) | x | 0.6% | -23.1% | 3.0% | 8.4% | 2.0%
O=C(Nc1ccc(Oc2ccc(NC(=O)Nc3ccc([N+](=O)[O-])cc3)cc2)cc1)Nc1ccc([N+](=O)[O-])cc1 | -5.9 | u | x | -0.7% | 16.4µM* | 4.3%
COc1cccc(-c2nnc(Nc3nc4c(F)cccc4s3)o2)c1 | 1.1 | -0.3% | 28.2µM* | 16.8% | u | -30.5%
CCCN1C(=O)c2ccccc2CC1(C)C(=O)NC1CCCCC1 (centres undefined) | x | 1.3% | 1.5% | -0.7% | 2.6% | -1.3%
Cc1nc2c(-c3ccc(Cl)cc3)c(C)[nH]n2c(=O)c1Cc1ccccc1 | -0.5 | u | x | 3.2% | 14.6µM* | u
COCCn1c(N)c(C#N)c2nc3ccccc3nc21 | -3.0 | u | -2.5% | 0.2% | -19.6% | -7.2%
COc1ccc(OC)c(S(=O)(=O)NCC(c2cccs2)S(=O)(=O)c2ccc(F)cc2)c1 (centres undefined) | x | 5.7% | 1.7% | 16.3% | x | u
CCOc1ccc2[nH]c(C)c(CN(C)C)c(=O)c2c1 | -0.3 | 0.6% | 15.8µM* | -0.5% | 10.6% | -0.4%
Cc1ccc(NC(=O)CSc2nnc(C3CC3)n2C)cc1S(=O)(=O)N1CCCCC1 | -0.6 | -12.0% | 0.7% | 0.1% | 14.6µM* | x
Cc1ccc(NC(=O)CSc2nnc(N)s2)cc1S(=O)(=O)N1CCCCC1 | 2.1 | -9.3% | -1.4% | -0.1% | -21.9% | 2.5%
COc1cc(C2Nc3ccccc3C(=O)N2c2ccccc2)c(Br)cc1OCC(=O)O (centres undefined) | 0.5 | 8.5% | 31.6µM* | -0.5% | 6.7% | -31.5%
COCCN1C(=O)C(=O)/C(=C(/O)c2ccc3c(c2)OCCO3)C1c1ccc(C(=O)OC)cc1 (centres undefined) | 0.0 | -6.3% | -11.2% | 0.0% | 2.0% | 0.1%
